PubChem BioAssay (NCI)
About 83,000 compounds went through this panel and 20% of them were active in at least one assay; those are over-represented in the sample as a whole.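 Cell lines were cultured in 96-well plates, exposed to a single compound concentration, and assessed for percent growth 48 hours later.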 A number with no mark means an inactive call. Activity calls are given as the source filed them. The calls were made as follows: active = growth percent below 10; inactive = the rest.

Experiments:
Test in all cases: NCI-60 one-dose screen, 48 h (100 = growth as untreated, 0 = no growth, -100 = all killed)
Conditions in all cases: 10 µM unless noted
HCT-15 colon = test system: HCT-15 colon
HT29 colon = test system: HT29 colon
SNB-75 CNS = test system: SNB-75 CNS
SNB-19 CNS = test system: SNB-19 CNS
U251 CNS = test system: U251 CNS
PC-3 prostate = test system: PC-3 prostate
SK-MEL-5 melanoma = test system: SK-MEL-5 melanoma
UACC-62 melanoma = test system: UACC-62 melanoma
LOX IMVI melanoma = test system: LOX IMVI melanoma
SK-MEL-28 melanoma = test system: SK-MEL-28 melanoma
SK-MEL-2 melanoma = test system: SK-MEL-2 melanoma
SN12C renal = test system: SN12C renal
UO-31 renal = test system: UO-31 renal
TK-10 renal = test system: TK-10 renal
ACHN renal = test system: ACHN renal
A498 renal = test system: A498 renal
CCRF-CEM leukemia = test system: CCRF-CEM leukemia
MOLT-4 leukemia = test system: MOLT-4 leukemia
CAKI-1 renal = test system: CAKI-1 renal
EKVX NSCLC = test system: EKVX NSCLC

Row | Structure (SMILES) | growth (HCT-15 colon) | growth (HT29 colon) | growth (SNB-75 CNS) | growth (SNB-19 CNS) | growth (U251 CNS) | growth (PC-3 prostate) | growth (SK-MEL-5 melanoma) | growth (UACC-62 melanoma) | growth (LOX IMVI melanoma) | growth (SK-MEL-28 melanoma) | growth (SK-MEL-2 melanoma) | growth (SN12C renal) | growth (UO-31 renal) | growth (TK-10 renal) | growth (ACHN renal) | growth (A498 renal) | growth (CCRF-CEM leukemia) | growth (MOLT-4 leukemia) | growth (CAKI-1 renal) | growth (EKVX NSCLC)
1 | c1ccn2nnnc2c1 | 99.8% | 98.9% | 106% | 106% | 92.7% | 97.6% | 103% | 105% | 91.9% | 106% | 104% | 92.7% | 94.5% | 96.4% | 111% | 101% | 99.7% | 101% | – | –
2 | O=c1oc2cc(OS(=O)(=O)c3ccc(F)cc3)ccc2c2c1CCCCC2 | 26.8% | 27.5% | 80.9% | 78.1% | 57.6% | 44.6% | 32.8% | 65.3% | 88.1% | 86.1% | 72% | 70.1% | 50.2% | 89.6% | – | 83.4% | 36% | 63.8% | 86.7% | –
3 | COc1ccc(OC)c(C(=O)c2oc3ccc(Br)cc3c2N)c1 | 24.2% | 7.35% (active) | -29.4% (active) | 38.3% | 9.85% (active) | -1.02% (active) | 31.7% | 10.9% | 32.9% | 37.9% | -9.79% (active) | 39.4% | 27.5% | – | 50.7% | -13.8% (active) | 4.72% (active) | 19.4% | 0.0162% (active) | –
4 | COc1cc(C(=O)/C=C/c2cc(C(=O)c3cc(OC)c(OC)c(OC)c3)ccc2OC)ccc1N | -10.2% (active) | -58.3% (active) | 29.5% | -7.07% (active) | -79.9% (active) | -20.6% (active) | -83.3% (active) | -79.8% (active) | -78.8% (active) | -53.4% (active) | -38.6% (active) | 18.8% | -86.7% (active) | 13.1% | -88.5% (active) | -6.91% (active) | -10.7% (active) | 4.31% (active) | – | –
5 | CN(C)c1ccc(/C=C\N=Nc2ccc(Br)cc2)cc1 | 36.2% | 52.9% | 82% | 96.2% | 68.4% | 52.3% | 76.5% | 17.2% | 13.2% | 83.9% | 72% | 65.8% | – | 68.5% | – | – | 29.7% | 29.2% | 51.5% | –
6 | COc1cc(C2C=C(C)N=C3SC=C(C)N32)cc(OC)c1OC (configuration not stated) | -20.4% (active) | -37.2% (active) | 24.6% | 33.5% | -75.6% (active) | -17.6% (active) | -97.5% (active) | -61.3% (active) | -82.4% (active) | -75.5% (active) | – | -8.33% (active) | -87.2% (active) | -22.5% (active) | -75% (active) | -27.6% (active) | -17.9% (active) | -2.68% (active) | -49.9% (active) | –
7 | C=CCn1c(C)nc2ccc(Nc3nc(Nc4ccc(F)cc4)nc4ccccc34)cc21 | 34.5% | 18.7% | 54.6% | 96.5% | 59.6% | 42.1% | 33.3% | 63.2% | 45.3% | 72% | – | 66.2% | 37.4% | 82.3% | 67.6% | 59.9% | 22.5% | -5.55% (active) | 58.2% | –
8 | COc1ccc(-n2c(C)cc(-c3ccccc3)c2C)cc1 | 37.9% | 12.4% | 41.2% | 69.6% | 43.5% | 31.7% | -3.53% (active) | 52.2% | 42.1% | 58.1% | – | 50.5% | 52.3% | 57.3% | 62.5% | 35.2% | 29.4% | 17.8% | 29.3% | –
9 | C=C1C(=O)O[C@H]2[C@H]1CC/C(Cn1cc(-c3ccsc3)nn1)=C\CC[C@@]1(C)O[C@@H]21 | -77.5% (active) | -68.5% (active) | 21.7% | 59.8% | 4.91% (active) | -20.4% (active) | -42.1% (active) | -55.7% (active) | -94.3% (active) | -54% (active) | – | -18.3% (active) | -91.5% (active) | -50.6% (active) | -90.5% (active) | -4.99% (active) | -24.7% (active) | -13.3% (active) | -53.5% (active) | -80.3% (active)
10 | O=C(O)c1ccc(-n2c(=O)c3ccccc3c3ccccc3c2=O)cc1 | 104% | 98.5% | 92.9% | 104% | 102% | 98.9% | 104% | 105% | 103% | 113% | – | 107% | 74.8% | 97.9% | 103% | 118% | 104% | 92.8% | 101% | –
11 | COc1ccc(/C=C/c2cc(N3CCOCC3)c3cc(F)c(F)cc3n2)cc1OC | 30% | 38.9% | 48% | 48.8% | 23.5% | 38.7% | 26.2% | 19.9% | 1.22% (active) | 51.4% | 45% | 44.4% | – | 31.9% | 26.4% | 54.8% | 12.3% | 9.14% (active) | – | –
12 | CN1C(=O)[C@H]2c3c1cccc3[C@@]13NC(=O)O[C@H]1[C@H](CCC3(C)C)C2(C)C | 93.6% | 100% | 81.1% | 90.7% | 103% | 84.6% | 98.1% | 85.4% | 100% | 109% | – | 93.3% | 84.6% | 87.2% | 94.2% | 107% | 94.5% | 79.4% | 94.4% | –
13 | CC1Cc2c(N(C)C)ncnc2N(C)c2ccc(Cl)cc21 (configuration not stated) | 18.8% | 10.8% | -12.4% (active) | 39.1% | 27.3% | 32.9% | 11.1% | 33.2% | 35.8% | 52.4% | – | 47.9% | 59.4% | 31.8% | 47.1% | -12.5% (active) | 18.1% | 28.2% | 25.1% | 29.3%
14 | CC(=O)OC[Si](C)(C)c1ccccc1 | 99.7% | 105% | 89.8% | 102% | 93.7% | 95.8% | 97.3% | 102% | 103% | 98.2% | – | 99.6% | 94.9% | 107% | 106% | 103% | 108% | 112% | 92.1% | –
15 | COc1ccc(C(=O)/C=C/c2cccc([N+](=O)[O-])c2)c(OC)c1 | -47.2% (active) | -3.14% (active) | 35.2% | 17% | -16.2% (active) | 33.3% | 41.4% | 31.5% | -73.3% (active) | 69.4% | – | 8.76% (active) | -13% (active) | 50% | -43.5% (active) | – | 5.85% (active) | 7.24% (active) | 24.8% | –
16 | COc1ccc(/C=C/C(=O)c2ccc(B(O)O)cc2)cc1O | 31.2% | 64.6% | 72.6% | 89.2% | 80.7% | 74.1% | 93% | 76.9% | 57.7% | 90.3% | 92.2% | 86.7% | – | 104% | 93.9% | 61.8% | 82.6% | 82.3% | – | –
17 | CC(=O)Nc1nc(C(=O)N2N=C(C)/C(=C/c3ccc(Cl)cc3)C2=O)cs1 | 100% | 108% | 98.3% | 104% | 101% | 98% | 104% | 111% | 101% | 110% | 90.5% | 105% | – | 123% | 108% | 117% | 99.6% | 91.7% | 100% | –
18 | O=C1Nc2cc(Cl)ccc2Oc2cc(Oc3ccccc3)ccc21 | 46.7% | 17.4% | 50.9% | 72.7% | 74.1% | 75.2% | 34.5% | 59.6% | 51.5% | 71% | – | 68% | 53.4% | 78% | 83.7% | 67.1% | 54.6% | 45.9% | 51% | 72%
